PAD4 FP inh: inhibitors of human PAD4; Q9UM07; inhibition, % at 6.36 µM; 330,000 tested, 0.41% active; recombinant PAD4, RCA probe fluorescence polarization; AID 485272;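 active = percent inhibition above a cutoff equal to the mean of all tested compounds plus 3 SD, cut at about 15% in these data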;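 note: 0% = PAD4 with RCA probe and DMSO and 100% = probe without PAD4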
Target sequence (Q9UM07 whole entry, looked up): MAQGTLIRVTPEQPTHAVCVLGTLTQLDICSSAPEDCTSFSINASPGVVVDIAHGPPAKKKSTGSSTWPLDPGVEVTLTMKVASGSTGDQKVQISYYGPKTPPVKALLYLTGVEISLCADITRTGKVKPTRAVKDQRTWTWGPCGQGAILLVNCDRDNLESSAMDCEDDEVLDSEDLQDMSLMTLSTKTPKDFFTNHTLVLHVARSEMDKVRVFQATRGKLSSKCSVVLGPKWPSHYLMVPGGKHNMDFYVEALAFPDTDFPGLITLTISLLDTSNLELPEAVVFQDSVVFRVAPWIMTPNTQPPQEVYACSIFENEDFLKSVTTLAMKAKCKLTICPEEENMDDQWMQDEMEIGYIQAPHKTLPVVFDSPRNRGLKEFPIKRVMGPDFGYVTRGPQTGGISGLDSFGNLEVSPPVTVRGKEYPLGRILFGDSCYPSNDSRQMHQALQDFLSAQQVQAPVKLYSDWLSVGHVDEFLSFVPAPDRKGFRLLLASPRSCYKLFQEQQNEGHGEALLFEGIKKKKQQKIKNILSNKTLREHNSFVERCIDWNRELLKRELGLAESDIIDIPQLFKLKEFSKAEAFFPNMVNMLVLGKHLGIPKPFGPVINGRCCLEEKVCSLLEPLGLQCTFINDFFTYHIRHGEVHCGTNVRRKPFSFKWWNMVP
LYPLA2 counter: blocks human lysophospholipase 2, a PME1 counter-screen | O95372 | recombinant LYPLA2, FP-Rh probe fluorescence polarization | inhibition, % at 5.9 µM | 320,000 tested, 0.38% active;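 active = inhibition above the screen-wide mean plus 3 SD, limit set per campaign, cut at about 26% in these data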;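 note: 0% = LYPLA2 with DMSO and 100% = wells lacking LYPLA2 enzyme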
Fam108B inh: counter-screen for RBBP9 inhibitors: inhibitors of mouse Fam108B. recombinant Fam108B, FP-Rh probe fluorescence polarization. inhibition, % at 9.51 µM. 300,000 tested, 0.33% active;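 active = inhibition above the screen mean inhibition plus 3 SD, computed separately per campaign, cut at about 18% in these data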;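 note: inhibitors lower polarization as less probe binds the enzyme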
PME-1 primary: PME-1 (human) inhibition; Q9Y570; recombinant PME-1, FP-Rh probe fluorescence polarization; inhibition, % at 5.9 µM; 320,000 tested, 0.53% active; AID 2130;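 active = inhibition above the campaign mean of all compounds plus 3 SD, cut at about 26% in these data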;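 note: competitive labeling of PME-1 active site by serine hydrolase directed probe; 0% = PME-1 with DMSO and 100% = wells lacking PME-1 enzyme; inhibitors block probe labeling so polarization falls and inhibition rises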
LYPLA1 inh: LYPLA1 (human) inhibition in PME1 counter-screen; O75608; recombinant LYPLA1, FP-Rh probe fluorescence polarization; inhibition, % at 5.9 µM; 320,000 tested, 0.16% active; AID 2174;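 active = inhibition above the mean of all tested compounds plus 3 SD, set per campaign, cut at about 14% in these data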;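 note: inhibitors block serine hydrolase probe labeling of LYPLA1 so polarization falls; 0% = enzyme with DMSO and 100% = wells lacking LYPLA1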
GSTO1 inh: blocks human GSTO1 in RBBP9 counter-screen. P78417. AID 1974. inhibition, % at 5.96 µM. recombinant GSTO1, activity-based probe fluorescence polarization. 300,000 tested, 1.1% active;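 active = inhibition above the campaign mean inhibition plus 3 SD, cut at about 35% in these data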;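 note: 0% = GSTO1-1 with DMSO and 100% = wells lacking GSTO1-1 enzyme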
Fam108b inh conf: Fam108b (mouse) hydrolase inhibition, confirmation assay. inhibition, % at 9.51 µM. shares compounds with Fam108B inh. recombinant Fam108b, FP-Rh probe fluorescence polarization. 930 tested, 44% active;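 active = inhibition above a limit from the primary screen, the mean over all compounds plus 3 SD, cut at about 19% in these data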;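 note: 0% = median of active Fam108b wells and 100% = catalytically dead S170A mutant; inhibitors free the probe so polarization falls as inhibition rises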
Fam108b inh: mouse ABHD17B inhibition; shares compounds with Fam108B inh; recombinant Fam108b, gel-based ABPP, fluorophosphonate probe; inhibition, % at 20 µM; 260 tested, 44% active; in the data active = inhibition above about 40%
Active calls of the source: *. This is a sample that favours compounds with a hit; in the whole collection about 1.7% have one here.

What do the screens show for `COc1cccc(/C=N/Nc2nc(Nc3ccc([N+](=O)[O-])cc3)nc(N3CCCC3)n2)c1O`?
PAD4 FP inh: -6; LYPLA2 counter: -23; Fam108B inh: 25*; PME-1 primary: 5; LYPLA1 inh: -14; GSTO1 inh: -35; Fam108b inh conf: 31*

Results for COc1ccc(/C=C2\SC(=S)N(CC3CCCO3)C2=O)cc1 (centres undefined) ?
PAD4 FP inh: -3; LYPLA2 counter: 6; Fam108B inh: -4; PME-1 primary: 3; LYPLA1 inh: 0; GSTO1 inh: 14

What do the screens show for `COC(=O)c1sc(NC(=S)NNC(=O)c2c(Br)c(C)nn2C)c(C(=O)OC)c1C`?
PAD4 FP inh: 3; LYPLA2 counter: 11; Fam108B inh: 26*; PME-1 primary: 25; LYPLA1 inh: 2; GSTO1 inh: 5; Fam108b inh conf: 24*

What do the screens show for `O=C(N/N=C/c1ccc(O)c(O)c1)c1ccc(CSc2cccc3cccnc23)cc1`?
PAD4 FP inh: -14; LYPLA2 counter: 8; Fam108B inh: 43*; PME-1 primary: 54*; LYPLA1 inh: -7; GSTO1 inh: 22; Fam108b inh conf: 26*

Results for CC(Sc1nnc(NC2CCCCC2)s1)C(=O)Nc1ccc2c(c1)C(=O)c1ccccc1C2=O (centres undefined) ?
PAD4 FP inh: -6; LYPLA2 counter: -10; Fam108B inh: 27*; PME-1 primary: 32*; LYPLA1 inh: -7; GSTO1 inh: -68; Fam108b inh conf: 5

How did Cc1ccc(N2C(=O)c3ccc(C(=O)N4CCN(c5ccc(C)c(C)c5)CC4)cc3C2=O)cc1 do in these assays?
PAD4 FP inh: -2; LYPLA2 counter: 5; Fam108B inh: -1; PME-1 primary: 4; LYPLA1 inh: 3; GSTO1 inh: 6

Results for O=C(O)CCCn1cc(NC(=O)COc2cc(F)ccc2[N+](=O)[O-])cn1 ?
PAD4 FP inh: -13; LYPLA2 counter: -7; Fam108B inh: -5; PME-1 primary: -4; LYPLA1 inh: 1; GSTO1 inh: -11

How did O=C(NN1C(=O)/C(=C/C=C/c2ccco2)SC1=S)c1ccccc1O do in these assays?
PAD4 FP inh: -27; LYPLA2 counter: -14; Fam108B inh: 44*; PME-1 primary: -33; LYPLA1 inh: -13; GSTO1 inh: -16; Fam108b inh conf: 25*

What do the screens show for `CC(C)(C)c1nc2scc(-c3ccc(Br)cc3)c2c(=O)o1`?
PAD4 FP inh: 0; LYPLA2 counter: 10; Fam108B inh: 27*; PME-1 primary: -6; LYPLA1 inh: 0; GSTO1 inh: 1; Fam108b inh conf: 29*

How did COc1cc2c(cc1OC)CN(CC(=O)Nc1ccc3c(c1)OC(F)(F)O3)CC2 do in these assays?
PAD4 FP inh: 0; LYPLA2 counter: 4; Fam108B inh: -4; PME-1 primary: 7; LYPLA1 inh: 5; GSTO1 inh: -4

How did CCOc1nc(-c2ccccc2Cl)ccc1C#N do in these assays?
PAD4 FP inh: -7; LYPLA2 counter: -2; Fam108B inh: -2; PME-1 primary: 2; LYPLA1 inh: -3; GSTO1 inh: 6

Results for O=C(NCCN1CCNC1=O)C1CCC(=O)N(Cc2cccc(C(F)(F)F)c2)C1 (centres undefined) ?
PAD4 FP inh: 0; LYPLA2 counter: -7; Fam108B inh: 1; PME-1 primary: -4; LYPLA1 inh: -4; GSTO1 inh: 5

How did COc1cccc(C(CNC(=O)c2ccc(Cl)c(S(=O)(=O)N3CCCC3)c2)N(C)C)c1 (centres undefined) do in these assays?
PAD4 FP inh: 0

How did COc1ccc2oc(=O)c(-c3csc(Nc4cccc(O)c4)n3)cc2c1 do in these assays?
PAD4 FP inh: -5; LYPLA2 counter: 16; Fam108B inh: 34*; PME-1 primary: 47*; LYPLA1 inh: 1; GSTO1 inh: -22; Fam108b inh conf: 39*; Fam108b inh: 100*

How did COc1ccc(C(C)=O)cc1COC(=O)C(CO)NS(=O)(=O)c1ccc(Br)cc1 (centres undefined) do in these assays?
PAD4 FP inh: -5; LYPLA2 counter: -8; Fam108B inh: -2; PME-1 primary: 9; LYPLA1 inh: -2; GSTO1 inh: -6

What do the screens show for `Cc1cc(SCC(=O)c2ccc(O)c(O)c2)n2nc(C)c(-c3ccccc3)c2n1`?
PAD4 FP inh: -2; LYPLA2 counter: 7; Fam108B inh: 18*; PME-1 primary: 15; LYPLA1 inh: -17; GSTO1 inh: 35*; Fam108b inh conf: -16

How did O=C(NNc1c2ccccc2nc2ccccc12)c1ccc(O)cc1O do in these assays?
PAD4 FP inh: -4; LYPLA2 counter: -11; Fam108B inh: 25*; PME-1 primary: 78*; LYPLA1 inh: -11; GSTO1 inh: 26; Fam108b inh conf: 12

How did CCC(=O)NC(c1ccccc1Cl)c1c(O)ccc2ccccc12 (centres undefined) do in these assays?
PAD4 FP inh: -2; LYPLA2 counter: 10; Fam108B inh: 18*; PME-1 primary: 47*; LYPLA1 inh: 3; GSTO1 inh: -6; Fam108b inh conf: 1

Results for O=C(NCC1CC1)c1ccc(Nc2nc3ccc(Br)cc3[nH]2)cc1 ?
PAD4 FP inh: 0; LYPLA2 counter: -6; Fam108B inh: 19*; PME-1 primary: 7; LYPLA1 inh: -13; GSTO1 inh: 5; Fam108b inh conf: 48*; Fam108b inh: 75*

Results for Cc1nc2scc(-c3ccc(Cl)cc3)c2c(=O)o1 ?
PAD4 FP inh: -4; LYPLA2 counter: 4; Fam108B inh: 46*; PME-1 primary: -7; LYPLA1 inh: 1; GSTO1 inh: 1; Fam108b inh conf: 79*; Fam108b inh: 80*

How did COC(=O)CCC(=O)OC1(C)C(=O)C2=CN(CCc3c[nH]c4ccccc34)C(c3ccc(OC)cc3)=CC2=C(Br)C1=O (centres undefined) do in these assays?
PAD4 FP inh: -7; LYPLA2 counter: -6; Fam108B inh: 3; PME-1 primary: 2; LYPLA1 inh: -1; GSTO1 inh: 21

How did Cc1ccc(S(=O)(=O)Nc2csc(C)c2C(=O)O)cc1 do in these assays?
PAD4 FP inh: -1; LYPLA2 counter: -4; Fam108B inh: 47*; PME-1 primary: 2; LYPLA1 inh: -1; GSTO1 inh: 19; Fam108b inh conf: 2

What do the screens show for `Cc1ccc(CCNC(=O)Cn2ncc3c([nH]c4ccccc43)c2=O)cc1`?
PAD4 FP inh: 0; LYPLA2 counter: 4; Fam108B inh: -2; PME-1 primary: -12; LYPLA1 inh: -4; GSTO1 inh: 13

How did COC(=O)c1ccc(COc2ccc(/C=C(\C#N)c3nc4ccccc4[nH]3)cc2OC)o1 do in these assays?
PAD4 FP inh: -2; LYPLA2 counter: -58; Fam108B inh: 19*; PME-1 primary: -29; LYPLA1 inh: -26; GSTO1 inh: -6; Fam108b inh conf: -16
